Among the test systems are SR leukemia; RPMI-8226 leukemia; OVCAR-8 ovarian; OVCAR-5 ovarian; OVCAR-4 ovarian; SK-OV-3 ovarian; IGROV1 ovarian; OVCAR-3 ovarian; HS 578T breast; NCI/ADR-RES ovarian.
Holding throughout (assay): NCI-60 one-dose screen, 48 h (100 = growth as untreated, 0 = no growth, -100 = all killed)
Settings in all cases: 10 µM

The panel holds about 83,000 compounds, 20% with a hit somewhere; the sample as a whole holds those more often.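 Growth was measured after 48 h exposure to one concentration of compound in 96-well plates. Values under 10 count as active.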 A number with no mark means an inactive call. Calls of active or inactive are those of the source.

With `N#Cc1ccc(-c2nn(-c3ccc(C(=O)O)cc3)cc2CNc2cc(Cl)cc(C(F)(F)F)c2)cc1`, the growth in the assay on SR leukemia was 1.72% (active); with RPMI-8226 leukemia it was 1.01% (active); with OVCAR-8 ovarian, 20.1%; with OVCAR-5 ovarian it was 59.8%; in the assay on OVCAR-4 ovarian, 27.8%; in the assay with SK-OV-3 ovarian, 55.2%. Also, the growth with IGROV1 ovarian was 34.7%; in the assay with OVCAR-3 ovarian it was 22%; in the assay on HS 578T breast, -0.292% (active); in the assay on NCI/ADR-RES ovarian, 1.78% (active).

As to `Cc1ccc(/C=C/C(=O)c2ccc(NC(=O)CSc3nnc(-c4c[nH]c5ccccc45)n3-c3ccccc3)cc2)c(C)c1`, the growth in the assay on SR leukemia was 41.6%; with RPMI-8226 leukemia, 22.8%; in the assay with OVCAR-8 ovarian, 1.17% (active); in the assay with OVCAR-5 ovarian it was 77.3%; in the assay on OVCAR-4 ovarian it was 13.1%; in the assay with SK-OV-3 ovarian it was 106%. Moreover, the growth with IGROV1 ovarian was 66.8%; with OVCAR-3 ovarian, 32%; in the assay on HS 578T breast, 67.8%; with NCI/ADR-RES ovarian, 64.2%.

On to `CC(C)C1=C[C@@]23CC[C@@H]4[C@](C)(CCC[C@]4(C)C(=O)NCc4ccccc4)[C@H]2C[C@@H]1[C@H]1C(=O)OC(=O)[C@H]13`, for which the growth in the assay on SR leukemia is 6.39% (active); with RPMI-8226 leukemia, 24.7%; in the assay on OVCAR-8 ovarian, 42.7%; with OVCAR-5 ovarian, 93.6%; with OVCAR-4 ovarian, 49.8%; in the assay on SK-OV-3 ovarian, 74.5%. The growth in the assay with IGROV1 ovarian is 31.1%; in the assay on OVCAR-3 ovarian it was 42%; with HS 578T breast it was 44.6%; with NCI/ADR-RES ovarian, 37.4%.

For `CC1=N/C(=C\c2ccc(N(C)C)cc2)C(=O)N1CCc1ccc(S(N)(=O)=O)cc1`, the growth in the assay on SR leukemia was 86.4%; in the assay with RPMI-8226 leukemia it was 87.1%; with OVCAR-8 ovarian it was 97.9%; with OVCAR-5 ovarian, 116%; with OVCAR-4 ovarian, 99.7%; in the assay on SK-OV-3 ovarian, 95.3%. The growth with IGROV1 ovarian is 103%; with OVCAR-3 ovarian, 109%; in the assay with HS 578T breast, 91.6%; in the assay on NCI/ADR-RES ovarian it was 96.6%.

`COc1ccc(C(=O)Nc2sc3c(c2C#N)CCC(=O)C3)cc1C(F)(F)F`: the growth in the assay with SR leukemia was 0.622% (active); with RPMI-8226 leukemia, 4.37% (active); in the assay on OVCAR-8 ovarian, 2.79% (active); in the assay on OVCAR-5 ovarian, 35.3%; with OVCAR-4 ovarian, 21.7%; with SK-OV-3 ovarian, -3.75% (active). The growth is 13.7% in the assay with IGROV1 ovarian, -6.94% (active) in the assay with OVCAR-3 ovarian, -11.7% (active) in the assay with HS 578T breast and -44.7% (active) in the assay with NCI/ADR-RES ovarian.

For `CCOP(=O)(OCC)O[C@H]1CCC(=O)[C@@H]2[C@H]1[C@H]1C[C@@H]3[C@@]4(C)CCCC(C)(C(=O)OC)[C@@H]4CC[C@@]23C=C1C(C)C` (stereo not given in full), the growth is 37.5% in the assay with SR leukemia; 21.9% with RPMI-8226 leukemia; 55.5% in the assay on OVCAR-8 ovarian; 92.7% in the assay on OVCAR-5 ovarian; 49.5% in the assay with OVCAR-4 ovarian; 54% in the assay with SK-OV-3 ovarian. Also, the growth in the assay with IGROV1 ovarian is 72.1%; with OVCAR-3 ovarian it was 67.7%; in the assay on HS 578T breast, 59.5%; in the assay with NCI/ADR-RES ovarian, 44.3%.

`Cn1cc(/C=N/Nc2ccnc3cc(Cl)ccc23)c2ccccc21`: the growth with SR leukemia was -25% (active); in the assay on RPMI-8226 leukemia, -41.4% (active); with OVCAR-8 ovarian, -52.7% (active); with OVCAR-5 ovarian, -90.5% (active); with OVCAR-4 ovarian, -76.4% (active); in the assay on SK-OV-3 ovarian, -71.2% (active). Further, the growth in the assay with IGROV1 ovarian was -72.3% (active); in the assay on OVCAR-3 ovarian, -89.8% (active); in the assay with HS 578T breast it was -63.7% (active); in the assay on NCI/ADR-RES ovarian, -79.8% (active).

For the compound `Cc1cc(C)nc(/N=C(\N)Nc2ccc(S(=O)(=O)Nc3nc(C)cc(C)n3)cc2)n1`, the growth was 99.8% in the assay on SR leukemia; 98.9% in the assay with RPMI-8226 leukemia; 107% with OVCAR-8 ovarian; 119% with OVCAR-5 ovarian; 111% with OVCAR-4 ovarian; 106% with SK-OV-3 ovarian. Also, the growth with IGROV1 ovarian is 106%; with OVCAR-3 ovarian, 112%; in the assay on HS 578T breast it was 103%; with NCI/ADR-RES ovarian, 110%.

For `O=C1CCC(N2Cc3cc(NC(=O)COc4ccccc4)ccc3C2=O)C(=O)N1` (stereo not given), the growth with SR leukemia is 73.1%; in the assay on RPMI-8226 leukemia, 65%; in the assay on OVCAR-8 ovarian it was 47.8%; in the assay with OVCAR-5 ovarian it was 83.3%; in the assay with OVCAR-4 ovarian, 72.2%; in the assay on SK-OV-3 ovarian, 99.2%. The growth with IGROV1 ovarian was 45.8%; in the assay with OVCAR-3 ovarian it was 85.8%; in the assay with HS 578T breast, 36.3%; with NCI/ADR-RES ovarian, 37.8%.

`CN1C(=O)N(C)C2SC(N/N=C/c3ccc(F)cc3)=NC21` (stereo not given): the growth in the assay on SR leukemia is 11.7%; in the assay with RPMI-8226 leukemia it was 77%; in the assay on OVCAR-8 ovarian, 66.8%; in the assay with OVCAR-5 ovarian, 77.9%; in the assay on OVCAR-4 ovarian, 77.2%; in the assay with SK-OV-3 ovarian, 61.8%. In addition, the growth with IGROV1 ovarian is 46%; in the assay with OVCAR-3 ovarian, -41.9% (active); in the assay with HS 578T breast, 33.5%; in the assay on NCI/ADR-RES ovarian, 13%.

For the compound `COc1ccc2c3nc4cc(C)c(C)cc4nc3n(CCN(C)C)c2c1`, the growth is 9.88% (active) in the assay on SR leukemia; 9.26% (active) in the assay with RPMI-8226 leukemia; -56.4% (active) in the assay on OVCAR-8 ovarian; 24.5% in the assay with OVCAR-5 ovarian; -26.1% (active) in the assay on OVCAR-4 ovarian; -12.8% (active) with SK-OV-3 ovarian. In addition, the growth with IGROV1 ovarian was -8.59% (active); in the assay on OVCAR-3 ovarian it was -47.1% (active); in the assay on HS 578T breast, 49.1%; in the assay on NCI/ADR-RES ovarian, 0.91% (active).

In the case of `COc1ccc(/C=C/C(=O)c2ccc(N3CCN(C)CC3)cc2)c(C(F)(F)F)c1`, the growth with SR leukemia is 7.12% (active); in the assay on RPMI-8226 leukemia it was 0.333% (active); with OVCAR-8 ovarian, 49.6%; in the assay on OVCAR-5 ovarian, 86.4%; with OVCAR-4 ovarian it was 43.9%; with SK-OV-3 ovarian, 63.7%. For the same compound, the growth in the assay with IGROV1 ovarian was 55%; with OVCAR-3 ovarian, 46.9%; with HS 578T breast, 18.8%; in the assay with NCI/ADR-RES ovarian it was 59.3%.

Turning to `CCOc1ccc(/C=N/NC(=O)Cn2nc(Cc3ccccc3)c3onc(C)c3c2=O)cc1`, the growth with SR leukemia was 78.1%; in the assay on RPMI-8226 leukemia it was 76.2%; in the assay on OVCAR-8 ovarian, 5.16% (active); in the assay on OVCAR-5 ovarian, 60.9%; in the assay with OVCAR-4 ovarian it was 10.6%; in the assay with SK-OV-3 ovarian it was -5.84% (active). Besides, the growth with IGROV1 ovarian was 38.5%; in the assay with OVCAR-3 ovarian it was 14.7%; in the assay on HS 578T breast it was -12.7% (active); in the assay on NCI/ADR-RES ovarian it was 16.1%.

These data come from PubChem BioAssay (NCI).
